# From PubChem BioAssay (NCI)
# About 79,000 compounds went through this panel and 15% of them were active in at least one assay; those are over-represented in the sample as a whole. Values without a mark were called inactive. Activity calls are given as the source filed them. Cut-off read from the data, not from the text of the source: active = growth inhibition above about 70%; inactive = the rest.
# Experiment: NCI Yeast Anticancer Drug Screen. Data for the bub3 strain (AID 167)
# Conditions: S. cerevisiae bub3 mutant strain, at 50.0 µM, hits give high values
# Summary of the method: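 Screening used yeast with an engineered genetic alteration affecting cell cycle control. Compound-exposed cultures were compared with vehicle cultures, and reduced growth was taken as inhibition.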
row,SMILES,growth inhibition
1,CCN(CC)/C(=C\Cl)Nc1ccccn1,6.55%
2,CCCCCCCC(=O)[O-].N.N.N.N.N.[Co+3].[O-][Cl+3]([O-])([O-])[O-],-10.7%
3,CCOP(=O)(CCP(=O)(OCC)OCC)OCC.C[CH2][Sn]([Cl])([Cl])[CH2]C,42.1%
4,CC(=O)C1=C(O)C2C3c4c[nH]c5cccc(c45)CC3C(C)(C)N2C1=O (stereo not given),15%
5,O=[N+]([O-])/C=C\c1c[nH]c2ccc(OCc3ccccc3)cc12,55.5%
6,Nc1cccc(SC2CC(=O)N(c3ccc(Cl)cc3C(=O)c3ccccc3)C2=O)c1 (stereo not given),19.9%
7,CC(=O)Nc1cccc([As+](C)(C)C)c1,-3.35%
8,CN(C)C(=O)N(CCCl)N=O,13.1%
9,CC(C)OP(=O)(NC(=S)c1ccccc1)OC(C)C,13.8%
10,CC(/C=C/C1OC(=O)C=CC1C)=C\C(C)C/C=C/C(C)=C/C(CO)C(=O)C(C)C(O)C(C)C/C(C)=C/C(=O)O (stereo not given),77.6% (active)
11,C=C1OC(OC)CC(N=[N+]=[N-])C1O (stereo not given),2.45%
12,Cc1ccc(Oc2ccc3c(c2)CN(C)CC3)cc1,96.6% (active)
13,CCCC[S][Sn-]([CH2]CCC)([CH2]CCC)[CH2]CCC,99% (active)
14,CC(Cl)CN(CC(C)Cl)C(=O)Oc1ccc(CC(N)C(=O)O)cc1 (stereo not given),-0.1%
15,COC(=O)C1C(O)CC2CCC1[N+]2(C)C (stereo not given),36.9%
16,CN(C)CCN1C(=O)CN=C(c2ccccc2Cl)c2cc(Cl)ccc21,0.2%
17,O=N[O-].O=N[O-].[Co].[NH-]CC[N-]CCO.[NH-]CC[N-]CCO,5.7%
18,NC(=O)c1cc([N+](=O)[O-])cc([N+](=O)[O-])c1N(CCCl)CCCl,-8.95%
19,CC(C)C1NC(C(C)C)N2C(C(C)C)N12 (stereo not given),-2.25%
20,Cc1cc(C)c(C(=O)O)c(C)c1.[Hg],99.7% (active)
21,CCCCC1(CCC)C(=O)NC(=O)NC1=O,1%

# Experiment: NCI Yeast Anticancer Drug Screen. Data for the mlh1 rad18 strain (AID 175)
# Conditions: S. cerevisiae mlh1 rad18 strain growth inhibition; at 50.0 µM; hits give high values
# Summary of the method: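 Read-out is yeast growth inhibition, calculated against vehicle-only controls. The compound was applied to a strain engineered with DNA damage repair alterations.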
row,SMILES,growth inhibition
1,[Au].[NH-]CC[NH-].[NH-]CC[NH-],-12.5%
2,C1C[OH+]CC[OH+]CC[OH+]CC[OH+]CC[OH+]1.[Cl-].[V],-1%
3,Clc1ccc(N=P(c2ccccc2)(c2ccccc2)c2ccccc2)cc1.[Cl][Cd][Cl],69%
4,C=CCOCC1CO1 (stereo not given),15.8%
5,CC1CN1P(=O)(N1CCc2ccccc21)N1CC1C (stereo not given),0.85%
6,CCCCCCCCCCCCCCCCS(=O)(=O)c1ccc(S(=O)(=O)F)cc1NC(=O)C(F)(F)F,8.2%
7,CC(=O)c1ccc(Br)cc1,1%
8,COc1cccc(N2CCNCC2)c1,25.1%
9,CCC(N)CBr (stereo not given),8.9%
10,CN(C)C1C(=O)C(C(=O)NP(=O)(NCCCO)N(CCCl)CCCl)=C(O)C2(O)C(=O)C3=C(O)c4c(O)cccc4C(C)(O)C3CC12 (stereo not given),6.9%
11,Cc1ccc(C[N+](C)(C)C)cc1,4.5%
12,NC1=NC(N)=N1,-13.2%
13,N=c1nc(N)n2c(N)nc(=N)n12,2.45%
14,O=[N+]([O-])c1cc(Br)c(O)c(Br)c1,32.3%
15,O=C1CCC(=O)N1c1ccc([As](=O)(O)O)cc1,-16.9%
16,O=[N+]([O-])c1ccc(-n2nc3ccc4c(no[n+]4[O-])c3n2)cc1,-25.6%
17,CN1CCN[C@@H]2CCCC[C@@H]21,-11.6%
18,N#CCC(=O)[O][Sn]([c]1ccccc1)([c]1ccccc1)[c]1ccccc1,98.7% (active)
19,CCN(CC)/C(=C\Cl)Nc1ccccn1,-2.45%
20,CCCCCCCC(=O)[O-].N.N.N.N.N.[Co+3].[O-][Cl+3]([O-])([O-])[O-],-13.3%

row,SMILES,growth inhibition
1,CCOP(=O)(CCP(=O)(OCC)OCC)OCC.C[CH2][Sn]([Cl])([Cl])[CH2]C,41%
2,CC(=O)C1=C(O)C2C3c4c[nH]c5cccc(c45)CC3C(C)(C)N2C1=O (stereo not given),21.8%
3,O=[N+]([O-])/C=C\c1c[nH]c2ccc(OCc3ccccc3)cc12,40.9%
4,Nc1cccc(SC2CC(=O)N(c3ccc(Cl)cc3C(=O)c3ccccc3)C2=O)c1 (stereo not given),22.9%
5,CC(=O)Nc1cccc([As+](C)(C)C)c1,16.9%
6,CN(C)C(=O)N(CCCl)N=O,20.8%
7,CC(C)OP(=O)(NC(=S)c1ccccc1)OC(C)C,13.9%
8,CC(/C=C/C1OC(=O)C=CC1C)=C\C(C)C/C=C/C(C)=C/C(CO)C(=O)C(C)C(O)C(C)C/C(C)=C/C(=O)O (stereo not given),87.4% (active)
9,C=C1OC(OC)CC(N=[N+]=[N-])C1O (stereo not given),-15.6%
10,Cc1ccc(Oc2ccc3c(c2)CN(C)CC3)cc1,95.7% (active)
11,CCCC[S][Sn-]([CH2]CCC)([CH2]CCC)[CH2]CCC,99% (active)
12,CC(Cl)CN(CC(C)Cl)C(=O)Oc1ccc(CC(N)C(=O)O)cc1 (stereo not given),20.3%
13,COC(=O)C1C(O)CC2CCC1[N+]2(C)C (stereo not given),-6.8%
14,CN(C)CCN1C(=O)CN=C(c2ccccc2Cl)c2cc(Cl)ccc21,27.6%
15,O=N[O-].O=N[O-].[Co].[NH-]CC[N-]CCO.[NH-]CC[N-]CCO,7.55%
16,NC(=O)c1cc([N+](=O)[O-])cc([N+](=O)[O-])c1N(CCCl)CCCl,-14.6%
17,CC(C)C1NC(C(C)C)N2C(C(C)C)N12 (stereo not given),-1.5%
18,Cc1cc(C)c(C(=O)O)c(C)c1.[Hg],99.7% (active)
19,CCCCC1(CCC)C(=O)NC(=O)NC1=O,15.8%
